# Results as given in PubChem BioAssay (NCATS).
# “And” between values parts separate entries of the source, which are not always exact repeats. Identical values can stand only once. Inconclusive results are not listed. The source made the active and inactive calls. The call rests on the fitted dose curve; in most records, active means well fitted cell-killing curve with a large enough effect; inconclusive means small, poorly fitted or top-dose-only effect; inactive means flat fitted curve, though single readings scatter.
# Assay: Cellular viability qHTS for adrenocortical cancer (ACC) cell line SW-13 (AID 1963989); further: nearly all actives have a fitted effect of over 65% in size;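 on activity (max response): cells grown in serum-free medium with ITS supplement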
# Details: SW-13 ACC cells viability, CellTiter-Glo, 48 h; activity (max response): hits give low values
# Description: PI: Naris Nilubol, MD Surgical Oncology Program, National Cancer Institute (NCI) National Institute of Health (NIH), Bethesda, Maryland Adrenocortical cancer (ACC) is a rare malignancy with poor survival outcomes and few treatment options. Currently, mitotane is the only FDA-approved therapy for ACC. Although adjuvant radiation therapy is rarely utilized, it has the potential to improve survival in select cases. Through a quantitative high-throughput drug screen (qHTS), we identified auranofin (AF), a thioredoxin reductase (TXNRD) inhibitor, as a promising candidate drug. This study aims to evaluate whether AF can enhance the efficacy of radiation therapy in the treatment of ACC. Two human ACC cell lines, SW-13 and NCI-H295R, were screened using the National Center for Advancing Translational Sciences (NCATS) Pharmaceutical Collection (NPC) and the Mechanism Interrogation PlatE (MIPE) library (~4,991 compounds). CellTiter-Glo (Cat # G7570, Promega, Madison, WI) was utilized to measure cell viability. Described herein are the results of the corresponding viability assay.
# PROTOCOL TABLE (as described by Inglese J, Shamu CE and Guy RK. 2007) SEQUENCE No. (e.g., 1, 2, 3, etc.); […] (e.g., Cells, Incubation, Reagent, etc.); VALUE; DESCRIPTION. 1; Cells; 5 uL; white, solid-bottom, 1536-well tissue-culture treated plates. 2; Time; overnight culture at 37C with 5% CO2. 3; Compounds and control; 23 nL; Kalypsis pin tool (Wako USA) equipped with a 1536-well pin head to transfer to the assay plates. 4; Time; 48 hours; 37C with 5% CO2. 5; Reagent; 4 uL; CellTiter-Glo luminescent substrate mix. 6; Time; 20 min at room temperature. 7; Detection; Luminescence; ViewLux plate reader NOTES (numbers refer to Sequence numbers above) 1. SW13 cells were harvested from a T175 flask and resuspended in ITS-supplemented DMEM serum-free medium at a concentration of 300 000 cells/mL. Then 5 uL of resuspended cells were dispensed into each well of white, solid-bottom, 1536-well tissue-culture-treated plates using a multidrop combi dispenser. The plates were covered with stainless steel gasket lids. 2-3. The plates were cultured overnight at 37C with 5% CO2. Twenty-three nL of compounds (eight selected concentrations from the NPC / MIPE) or positive control (10 mM stock of bortezomib) in DMSO was transferred to each well of the assay plate using a pin tool (Kalypsys, San Diego, CA, USA). The final concentration of the compounds in the 5 uL assay volume ranged from 0.5 nM to 46 uM. 4-6. After 48 hours of incubation at 37C and 5% CO2, 4 uL of CellTilter-Glo luminescent substrate mix (Promega, Madison, WI, USA) was added to each well. Then the plates were incubated for 20 minutes at room temperature. 7. After incubation, luminescence was measured using a ViewLux plate reader (PerkinElmer, Waltham, MA, USA) with a clear filter was used to measure the number of metabolically competent cells. To determine compound activity in the qHTS assay, the titration-response data for each sample was plotted and modeled by a four-parameter logistic fit yielding IC50 and efficacy (maximal response) values. […] REFERENCES: Inglese J, Shamu CE and Guy RK, Reporting data from high throughput screening of small molecule libraries, Nature Chemical Biology, 2007, 3(8): 438-441. doi.org/10.1038/nchembio0807-438.
# On the % scale 0 is the no-effect control and ±100 the full control effect.
Structure (SMILES),activity (max response),Potency
CC[N+](CC)(CC)CCOc1cccc(OCC[N+](CC)(CC)CC)c1OCC[N+](CC)(CC)CC,11.3% (inactive) and -11.4% (inactive),
c1ccc2c(CCNc3ccc(Nc4ccncc4)cc3)c[nH]c2c1,,1.58 µM (active)
NNCCc1ccccc1,-8.17% (inactive),
O=C(NCCCNC(=O)c1ccc[nH]c1=O)c1cc(-c2ccccc2)on1,,22.4 µM (active)
C[C@@H](Nc1ncnc2[nH]c(-c3ccc(O)cc3)cc12)c1ccccc1,,3.98 µM (active)
O=C1O[C@H](CO)[C@@H](O)[C@H](O)[C@H]1O,5.91% (inactive),
CCC(CN)=C(c1ccccc1)c1ccccc1,-12.8% (inactive),
Cc1ccc(/C=N/NC(=O)c2ccccc2Oc2ccccc2)o1,-16.3% (inactive),
COc1cc(OC)nc(O[C@H](C(=O)O)C(OC)(c2ccccc2)c2ccccc2)n1,12.1% (inactive),
CCC1(C)CC(=O)NC1=O (stereo not given),14.5% (inactive) and 4.04% (inactive),
CC1CCN(CCCC(=O)c2ccc(F)cc2)CC1,-0.695% (inactive),
NCCNCCNCCNCCN,2.38% (inactive),
CC(=O)OCC(=O)[C@H]1CC[C@H]2[C@@H]3CCC4=CC(=O)CC[C@]4(C)[C@H]3CC[C@]12C,2.66% (inactive),
CO[C@]12C[C@@H](COC(=O)c3cncc(Br)c3)CN(C)[C@@H]1Cc1cn(C)c3cccc2c13,3.85% (inactive),
COc1ccc2c(c1)c(CC(=O)OC/C=C(\C)CC/C=C(\C)CCC=C(C)C)c(C)n2C(=O)c1ccc(Cl)cc1,2.52% (inactive),
Nc1ccc(N=Nc2ccccc2)c(N)n1,-2.95% (inactive),
CN(C)CCC(c1ccccc1)c1ccccn1 (stereo not given),13.1% (inactive),
Cc1cc(-n2nc3ccc(Cl)cc3n2)c(O)c(C(C)(C)C)c1,9.75% (inactive),
C#Cc1ccc(-c2ccccc2F)cc1,-5.81% (inactive),
Cc1oncc1C(=O)Nc1ccc(C(F)(F)F)cc1,-12.3% (inactive) and -17.5% (inactive),

Structure (SMILES),activity (max response),Potency
Cc1oc(=O)oc1CN1CCN(c2cc3c(cc2F)c(=O)c(C(=O)O)c2n3C(C)S2)CC1 (stereo not given),4.83% (inactive) and 4.68% (inactive),
CC(=O)OCC(=O)[C@@]1(O)CC[C@H]2[C@@H]3CCC4=CC(=O)C=C[C@]4(C)[C@H]3[C@@H](O)C[C@@]21C,1.48% (inactive) and -12.4% (inactive),
CNC(=O)c1cccc2cc(Oc3ccnc4cc(OCC5(N)CC5)c(OC)cc34)ccc12,,28.2 µM (active)
C[C@]1(C(=O)N(CCCC(=O)O)Cc2cccc(Cl)c2)CCN1C(=O)c1csc2ccccc12,-17.4% (inactive),
CC(=O)CC/C=C(\C)CC/C=C(\C)CC/C=C(\C)CCC=C(C)C,9.79% (inactive),
C=C(C)[C@@H]1CC[C@]2(C)CC[C@]3(C)[C@H](CC[C@@H]4[C@@]5(C)CC[C@H](O)C(C)(C)[C@H]5CC[C@]43C)[C@@H]12,4.74% (inactive),
CCCCCCCCCCCCCCCCCCO,-0.0263% (inactive),
CC(=O)OC[C@H]1O[C@@H](OC(C)=O)[C@H](OC(C)=O)[C@@H]1OC(C)=O,10.4% (inactive),
[O-][n+]1cccc(CO)c1,9.62% (inactive),
Nc1nc(Nc2ccc3c(c2)CC[C@@H](N2CCCC2)CC3)nn1-c1cc2c(nn1)-c1ccccc1CCC2,,14.1 µM (active)
COCCOC(=O)C1=C(C)NC(C)=C(C(=O)OC(C)C)C1c1cccc([N+](=O)[O-])c1 (stereo not given),7.46% (inactive),
C[C@H]1CNC(=O)c2cnn3ccc(nc23)N[C@H](C)c2cc(F)ccc2O1,,8.91 µM (active)
CC(C)(C)C(O)/C=C/c1ccc2c(c1)OCO2 (stereo not given),-8.69% (inactive),
Cc1nc(-c2cccnc2)sc1C(=O)Nc1ccccc1-c1cn2c(CN3CCOCC3)csc2n1,-5.59% (inactive),
C/C=C/CC(C)C(O)C1C(=O)NC(CC)C(=O)N(C)CC(=O)N(C)C(CC(C)C)C(=O)NC(C(C)C)C(=O)N(C)C(CC(C)C)C(=O)NC(C)C(=O)NC(C)C(=O)N(C)C(CC(C)C)C(=O)N(C)C(CC(C)C)C(=O)N(C)C(C(C)C)C(=O)N1C (stereo not given),-11.5% (inactive),
O=C(NCc1ccccc1)c1csc(Nc2ccncn2)n1,,25.1 µM (active)
COc1cc(C(=O)NC(N)=Nc2ccc(C)c(NC(=O)c3ccc(-c4ccccc4)cc3)c2)cc(OC)c1OC,,11.2 µM (active)
O=C(O)C1(C(=O)O)CCC1.[NH2-].[NH2-].[Pt+2],10.4% (inactive),
CC(C)Nc1cccnc1N1CCN(C(=O)c2cc3cc(NS(C)(=O)=O)ccc3[nH]2)CC1,-10.3% (inactive),
Cc1nc(C(=O)NCC(=O)O)c(O)c2ccc(Oc3ccccc3)cc12,0.299% (inactive),
